# Screens (PubChem)
# MPTP block = mitochondrial permeability transition pore inhibitors, primary screen, biochemical, isolated mouse mitochondria, absorbance; Ca2+ swelling absorbance, 30 min; inhibition, % at 10 µM; 360,000 tested, 1.4% active;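 active = inhibition of 50% or more, scaled per plate between neutral and stimulator controls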;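 also: 0% = DMSO wells given calcium and 100% = 1 mM EGTA wells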
# NRP1-CendR mod = modulators of CendR peptide binding to NRP-1, primary screen, biochemical, fluorescence polarization, uHTS; Neuropilin-1 (Homo sapiens), O14786; FAM-RPARPAR peptide binding to NRP-1; 360,000 tested, 0.85% active; inhibition, % at 25 µM;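 active = inhibition or corrected inhibition above about 18%, plus a signal ratio from 0.5 to 1.5, limit read from the data, passing the limit was not always enough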
# F508del corr = F508del CFTR correction, initial screen, CFBE line, single point; 350,000 tested, 0.36% active; CFBE cells, YFP halide quenching; stimulated with forskolin plus potentiator P3; % fluorescence drop versus neutral controls; activity (quench increase), % at 7.58 µM;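 active = mean added fluorescence quench of at least 8% versus neutral control, with both replicates also reaching 8%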;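 also: cells transiently co-express mutant CFTR-F508del with the halide-sensitive YFP; corrector assay measuring rescue of mutant channel to the surface after 24 h compound exposure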
# SKN-1 block = suppressors of acrylamide-induced Pgst-4::GFP reporter in worms, primary screen, SKN-1 inhibitor project, whole organism, uHTS, GFP/RFP fluorescence ratio, strain VP596 | C. elegans VP596 Pgst-4::GFP/RFP ratio, 24 h | inhibition, % at 21.8 µM | 360,000 tested, 0.49% active;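 active = interference check ratio from 0.5 to 1.5 plus GFP to RFP signal ratio inhibition reaching or exceeding a fixed threshold, cut at about 30% in these data, passing the limit was not always enough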
# ATG4B inh = ATG4B protease inhibitors, primary screen, biochemical, fluorescence, uHTS; Cysteine protease ATG4B (Homo sapiens), Q9Y4P1; inhibition, % at 8.33 µM; 340,000 tested, 0.51% active; ATG4B cleavage of LC3-PLA2, NBD-HPC fluorescence, 1 h; in the data active = inhibition above about 40%
# Target sequence (Q9Y4P1 whole entry, looked up): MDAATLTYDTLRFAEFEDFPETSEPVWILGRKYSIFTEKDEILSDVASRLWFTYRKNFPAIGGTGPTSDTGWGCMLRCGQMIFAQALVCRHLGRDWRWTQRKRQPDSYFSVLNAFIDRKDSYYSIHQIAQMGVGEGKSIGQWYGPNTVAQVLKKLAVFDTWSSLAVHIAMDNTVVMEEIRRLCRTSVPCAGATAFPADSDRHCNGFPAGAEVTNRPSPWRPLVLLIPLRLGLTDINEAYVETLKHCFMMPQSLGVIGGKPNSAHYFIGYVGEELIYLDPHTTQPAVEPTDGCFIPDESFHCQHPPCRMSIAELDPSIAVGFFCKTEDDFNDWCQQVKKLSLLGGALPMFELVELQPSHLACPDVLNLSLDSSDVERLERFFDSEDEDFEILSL
# Rh123 counter = fluorescence retest of MPTP screen hits in isolated mitochondria, single concentration; shares compounds with MPTP block; membrane potential, Rhodamine 123 fluorescence; inhibition, % at 10 µM; 5,000 tested, 78% active; in the data active = inhibition above about 22%;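 also: 0% = DMSO vehicle and 100% = positive control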
# MPTP swell DR = mitochondrial permeability transition pore inhibitors, dose response, biochemical, absorbance, uHTS hits | shares compounds with MPTP block | isolated mitochondria swelling | IC50, µM | 780 tested, 58% active | AID 651561, 2012; in the data active = IC50 below about 20 µM
# MPTP cs DR = fluorescent counter-screen in isolated mitochondria, dose response, counter-screen for MPTP inhibitor project, biochemical, fluorescence, uHTS hits | isolated mitochondria counterscreen, fluorescence read-out | shares compounds with MPTP block | 780 tested, 49% active | IC50, µM; in the data active = IC50 below about 80 µM
# * marks the source's active call; other numbers are inactive results; i = inactive; · = no result given; + = active, no number. Rows were chosen to be rich in hits. Some 2.7% of all compounds tested hit in one or more screens of this group.
SMILES,MPTP block,NRP1-CendR mod,F508del corr,SKN-1 block,ATG4B inh,Rh123 counter,others
CC(C)c1ccc(NC(=O)c2snc3ccc(Cl)cc23)cc1,74.2*,-2.0,0.5,6.8,-0.6,73.8*,
Cc1onc(-c2ccccc2)c1C(=O)NNC(=S)NC(=O)/C=C/c1ccccc1,93.2*,13.1,1.0,-1.3,-5.0,4.8,
O=C(NNc1ccnc2cc(Cl)ccc12)C1CCCCC1,99.2*,-13.3,-3.0,-4.8,-17.9,90.3*,
Cc1ccc(S(=O)(=O)Nc2ccc3cc([N+](=O)[O-])ccc3c2[N+](=O)[O-])cc1,87.9*,-84.1,1.3,13.2,-3.7,79.0*,
Cc1cc(C)nc(/N=C(\N)Nc2ccc(C(C)C)cc2)n1,52.8*,-0.5,0.4,2.1,6.0,55.8*,
Cc1cc(C)c(C(=O)Nc2ccc(Br)c(C(F)(F)F)c2)c(C)c1,57.9*,-11.9,·,16.4,6.1,82.7*,
C[C@@H]1CN([C@H](C)CO)C(=O)c2cc(NC(=O)CCC(F)(F)F)ccc2O[C@@H](C)CCCCO[C@H]1CN(C)C(=O)NC1CCCCC1,·,·,-2.8,·,·,·,
O=C(C1CCOCC1)N1CC(=O)N2[C@H](CO)[C@H](c3ccc(-c4ccccc4F)cc3)[C@H]2C1,·,·,-2.4,·,·,·,
Cc1ccc(NC(=O)COc2ccc(N(C)C(=O)C(C)(C)C)cc2)cc1S(=O)(=O)N1CCCCC1,92.7*,-9.2,1.3,32.9,-19.3,100.2*,
COc1ccccc1NC(=O)N1CC(=O)N2[C@H](C1)[C@H](c1ccc(C#CC3CC3)cc1)[C@@H]2CO,·,·,2.8,·,·,·,
COc1ccc(NC(=O)N(C)C[C@H]2OCCCC[C@@H](C)Oc3ccc(NC(=O)Nc4c(C)noc4C)cc3C(=O)N([C@@H](C)CO)C[C@H]2C)cc1,·,·,-1.9,·,·,·,
CN(C)c1ccc2c(c1)[C@H]1C[C@H](CC(=O)NCc3ccccc3F)O[C@H](CO)[C@H]1O2,·,·,0.6,·,·,·,
COc1cccc(NC(=O)Nc2nc(SC(C)(C)C)ns2)c1,93.4*,14.7,-4.0,1.9,1.5,76.8*,
Cc1ccc(S(=O)(=O)Nc2ccc3c(c2)C(=O)N([C@H](C)CO)C[C@@H](C)[C@@H](CN(C)C(=O)Cc2ccccc2)OCCCC[C@@H](C)O3)cc1,·,·,1.1,·,·,·,
O=C(Nc1ccc(Oc2ccccc2)cc1)c1csc([C@H]2C[C@H](O)[C@@H](CO)O2)n1,81.0*,-8.1,-1.4,12.7,·,73.5*,
CC1CCN(S(=O)(=O)c2ccc(Oc3ccc([N+](=O)[O-])cc3)cc2)CC1,66.9*,4.7,·,-2.3,-2.2,70.8*,
CNC(=O)C[C@H]1CC[C@H]2[C@H](COc3ccc(NS(=O)(=O)c4cccc(F)c4)cc3C(=O)N2C)O1,·,·,1.4,·,·,·,
N#C/C(=N\Nc1cccc(Cl)c1)C(=O)c1ccccc1,95.6*,-6.3,·,1.3,16.0,80.5*,
Cc1noc(C)c1S(=O)(=O)N(C)C[C@@H]1Oc2ccc(NC(=O)CCCN(C)C)cc2C(=O)N([C@H](C)CO)C[C@@H]1C,·,·,-0.5,·,·,·,
CC(NC(=S)Nc1ccc(OC(F)F)c(Cl)c1)C(C)(C)C (stereo not given),92.9*,-0.4,-2.3,11.3,0.8,95.3*,
Cc1ccc(S(=O)(=O)N2C[C@@H](O)COC[C@H]3O[C@H](CC(=O)N[C@@H]4CCN(Cc5ccccc5)C4)CC[C@@H]32)cc1,·,·,1.8,·,·,·,
C[C@@H]1CCCCO[C@H](CN(C)Cc2ccccc2)[C@@H](C)CN([C@H](C)CO)C(=O)c2cc(NC(=O)Nc3ccccc3)ccc2O1,·,·,3.1,·,·,·,
CCCN1C[C@@H](C)[C@H](OC)CN(C)C(=O)c2cc(NC(=O)Nc3c(C)noc3C)ccc2OC[C@@H]1C,·,·,-1.1,·,·,·,
CN1CCC(=C2c3ccccc3Sc3ccccc32)CC1,92.0*,4.0,-13.7,-8.8,3.6,-9.2,MPTP swell DR=7.26*;MPTP cs DR=>80
CC=Cc1ccc2n(c1=O)C[C@H]1[C@H](CO)[C@@H](C(=O)NCC3CC3)N(Cc3ccccn3)[C@@H]21 (mixture of isomers),·,·,-0.7,·,·,·,
SMILES,MPTP block,NRP1-CendR mod,F508del corr,SKN-1 block,ATG4B inh,Rh123 counter,others
Cc1ccc2sc(N(CCCN(C)C)C(=O)c3ccc(S(=O)(=O)N(C)C4CCCCC4)cc3)nc2c1C,88.4*,7.8,-6.5,-6.6,20.8,-18.3,
C[C@@H]1CCCCO[C@@H](CN(C)S(=O)(=O)c2cn(C)cn2)[C@@H](C)CN([C@@H](C)CO)C(=O)c2cc(NC(=O)Nc3ccc(F)cc3)ccc2O1,·,·,-2.6,·,·,·,
Cc1cccc(C)c1OCc1nnc(SCC(=O)Nc2nccs2)o1,0.4,-6.0,-0.4,4.3,-2.6,·,
C[C@@H]1CN([C@H](C)CO)C(=O)Cc2cc(NC(=O)CCCN(C)C)ccc2O[C@@H]1CN(C)CC1CCCCC1,·,·,-1.9,·,·,·,
CN(C)S(=O)(=O)c1ccc2nc(NC(=O)c3cccnc3)sc2c1,0.6,-16.0,·,24.6,-4.0,·,
CC1=NN(c2ccc(C)cc2)C(=O)/C1=C/c1ccc(-c2cc([N+](=O)[O-])ccc2O)o1,101.9*,15.9,4.1,-13.1,10.0,45.9*,
O=[N+]([O-])c1ccc2nc(SCc3ccccc3Cl)sc2c1,97.8*,-3.6,·,19.8,9.3,68.1*,
Cc1ccnc(Nc2nc(-c3c(C)nc4sccn34)cs2)c1,63.3*,-3.5,·,-14.8,-1.5,21.0*,
Cc1snc(S(=O)(=O)/C(C#N)=N/Nc2cccc(C(F)(F)F)c2)c1C#N,103.8*,26.9*,·,0.6,-7.4,89.8*,
Cc1ccc(C2(c3noc(CN4CCC(c5ccncc5)CC4)n3)CCCC2)cc1,69.3*,-7.4,-0.6,-1.8,-0.3,46.4*,
CC(C)(C)CC(C)(C)c1ccc(O)c(Cc2ccc(Cl)cc2Cl)c1,94.8*,22.8,-4.4,-8.4,0.1,5.3,MPTP swell DR=i;MPTP cs DR=6.42*
CSc1ccccc1NC(=S)Nc1cccc(C(F)(F)F)c1,94.4*,10.7,·,13.5,-5.4,92.3*,
Cc1cc(/C=C2/C(=N)N3C(=NC2=O)SN=C3S(C)(=O)=O)c(C)n1-c1ccc(F)cc1,19.8,-8.0,·,4.7,4.3,·,
CN1C(=O)C(N=Nc2ccc([N+](=O)[O-])cc2)SC1=S (stereo not given),111.7*,-12.1,·,95.6*,-1.0,69.3*,
COc1ccc(S(=O)(=O)N(C)C[C@H]2OCCCC[C@@H](C)Oc3ccc(NC(=O)CCC(F)(F)F)cc3C(=O)N([C@@H](C)CO)C[C@@H]2C)cc1,·,·,2.6,·,·,·,
CO[C@H]1CN(C)C(=O)c2cc(NS(=O)(=O)c3cccc(F)c3)ccc2OC[C@@H](C)N(Cc2cc(F)ccc2F)C[C@@H]1C,·,·,0.2,·,·,·,
NCCCC[C@H]1CN=C(N)N1CCc1cccc2ccccc12,1.6,9.0,-5.1,9.4,3.0,·,
CC(=O)c1c(C)[nH]c(C(=O)Nc2nc(-c3ccc(Cl)cc3)cs2)c1C,94.1*,4.4,·,5.6,-10.6,58.0*,
